Laboratory results reported in PubChem BioAssay (EPA / NIEHS).
Activity calls are given as the source filed them. How the source made its calls: active means hit-call score of the fitted dose curve at least 0.9, where 1 is the maximum; inactive means score below 0.9.

Experiments:
[1] = CEETOX_H295R_PROG: CeeTox H295R High-throughput Steroidogenesis Assay for Progesterone (PROG) (AID 2283442); conditions: actives raise or lower the signal;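 on AC50: human H295R adrenal cells primed with 10 µM forskolin before dosing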
Procedure, shortened: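 Progesterone read-out: HPLC-MS/MS on MTBE extracts of conditioned medium after 48 h chemical exposure of forskolin-primed (10 uM, 48 h) H295R cells. Gain or loss of signal was fitted relative to DMSO baseline.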

[2] = read-out: Tumor necrosis factor receptor superfamily member 6 (Homo sapiens) (UniProt P25445); test: LTEA_HepaRG_FAS: Life Technologies and Expression Analysis (LTEA) Assay for Fas cell surface death receptor (FAS) using HepaRG (AID 2283447); conditions: mRNA level, 48 h; actives raise or lower the signal
Procedure, shortened: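 FAS transcript level was measured by TaqMan qRT-PCR against three housekeeping genes after 48 h chemical exposure. Cells were HepaRG, 0.5% DMSO vehicle, with a top concentration of 100 uM and half-log dilutions over eight points, in duplicate.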

[3] = read-out: Fatty acid synthase (Homo sapiens) (UniProt P49327); test: LTEA_HepaRG_FASN: Life Technologies and Expression Analysis (LTEA) Assay for Fatty Acid Synthase (FASN) using HepaRG (AID 2283448); conditions: mRNA level, 48 h; actives raise or lower the signal
Procedure, shortened: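 Transcript-level assay: HepaRG liver cells are treated for 48 h across an eight-point range topping at 100 uM, and FASN mRNA, normalized to three housekeeping genes, is compared with DMSO controls in both directions.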

[4] = read-out: Cyclin D2 (CCND2), CCND2 (gene 894); test: LTEA_HepaRG_CCND2: Life Technologies and Expression Analysis (LTEA) Assay for Cyclin D2 (CCND2) using HepaRG (AID 2283449); conditions: mRNA level, 48 h; actives raise or lower the signal
Procedure, shortened: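 Read-out is CCND2 mRNA level measured by qRT-PCR in human HepaRG liver cells and normalised to three housekeeping genes. Chemicals were applied for 48 h at up to 100 uM, with gain or loss fitted relative to 0.5% DMSO.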

[5] = read-out: Cyclin Dependent Kinase Inhibitor 1A (CDKN1A), CDKN1A (gene 1026); test: LTEA_HepaRG_CDKN1A: Life Technologies and Expression Analysis (LTEA) Assay for Cyclin Dependent Kinase Inhibitor 1A (CDKN1A) using HepaRG (AID 2283450); conditions: mRNA level, 48 h; actives raise or lower the signal
Procedure, shortened: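 HepaRG, 48 h dosing, 8-pt half-log series from 100 uM top, 0.5% DMSO vehicle, duplicates. Readout: TaqMan qRT-PCR of CDKN1A transcript, housekeeping-normalized (ACTB, GAPDH, POLR2A). Up/down curve fit relative to DMSO.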

[6] = read-out: Cyclin D1 (CCND1), CCND1 (gene 595); test: LTEA_HepaRG_CCND1: Life Technologies and Expression Analysis (LTEA) Assay for Cyclin D1 (CCND1) using HepaRG (AID 2283451); conditions: mRNA level, 48 h; actives raise or lower the signal
Procedure, shortened: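 qRT-PCR (Fluidigm 96.96 array) read-out of transcript level, housekeeping-normalized (ACTB/GAPDH/POLR2A). HepaRG cells, 48 h chemical exposure, 8-point half-log series from 100 uM, 0.5% DMSO vehicle; gain or loss relative to DMSO baseline.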

[7] = read-out: catalase (CAT), CAT (gene 847); test: LTEA_HepaRG_CAT: Life Technologies and Expression Analysis (LTEA) Assay for catalase (CAT) using HepaRG (AID 2283452); conditions: mRNA level, 48 h; actives raise or lower the signal
Procedure, shortened: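 Expression of CAT was quantified by TaqMan qRT-PCR with ACTB/GAPDH/POLR2A normalization after 48 h chemical exposure of HepaRG. Eight-point half-log series, top 100 uM, in 0.5% DMSO; gain or loss fitted against vehicle.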

[8] = read-out: flavin-containing dimethylaniline monooxygenases 3 (FMO3), FMO3 (gene 2328); test: LTEA_HepaRG_FMO3: Life Technologies and Expression Analysis (LTEA) Assay for flavin-containing dimethylaniline monooxygenases 3 (FMO3) using HepaRG (AID 2283453); conditions: mRNA level, 48 h; actives raise or lower the signal
Procedure, shortened: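 HepaRG, 48 h exposure, 8-pt half-log series from 100 uM, 0.5% DMSO vehicle, duplicates; FMO3 transcript by Fluidigm TaqMan qRT-PCR, housekeeping-normalized; gain/loss fit vs DMSO.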

[9] = read-out: Cytochrome P450 (CYP1A1), CYP1A1 (gene 1543); test: LTEA_HepaRG_CYP1A1: Life Technologies and Expression Analysis (LTEA) Assay for Cytochrome P450 (CYP1A1) using HepaRG (AID 2283454); conditions: mRNA level, 48 h; actives raise or lower the signal
Procedure, shortened: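 qRT-PCR read-out: CYP1A1 transcript normalized to three housekeeping genes, fitted bidirectionally against 0.5% DMSO vehicle baseline. Human HepaRG cells, 48 h chemical exposure, 8-point half-log series topping at 100 uM.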

[10] = read-out: CFLAR gene, CFLAR (gene 8837); test: LTEA_HepaRG_CFLAR: Life Technologies and Expression Analysis (LTEA) Assay for CFLAR gene using HepaRG (AID 2283455); conditions: mRNA level, 48 h; actives raise or lower the signal
Procedure, shortened: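 HepaRG, 48 h exposure, 8-pt conc-response (100 uM top, half-log), 0.5% DMSO vehicle, duplicates. CFLAR expression by qRT-PCR; ACTB/GAPDH/POLR2A normalization; gain or loss fit vs DMSO baseline.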

[11] = read-out: Forkhead box O1 (FOXO1), FOXO1 (gene 2308); test: LTEA_HepaRG_FOXO1: Life Technologies and Expression Analysis (LTEA) Assay for Forkhead box O1 (FOXO1) using HepaRG (AID 2283456); conditions: mRNA level, 48 h; actives raise or lower the signal
Procedure, shortened: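 Readout is FOXO1 transcript level by multiplexed qRT-PCR against three housekeeping genes, curve-fitted in both directions relative to 0.5% DMSO vehicle. Human HepaRG cultures received chemicals for 48 h, up to 100 uM in half-log steps.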

[12] = read-out: growth arrest and DNA damage 45 (GADD45A), GADD45A (gene 1647); test: LTEA_HepaRG_GADD45A: Life Technologies and Expression Analysis (LTEA) Assay for growth arrest and DNA damage 45 (GADD45A) using HepaRG (AID 2283458); conditions: mRNA level, 48 h; actives raise or lower the signal
Procedure, shortened: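 Human HepaRG liver cells are treated in duplicate for 48 h with chemicals in 0.5% DMSO, highest concentration 100 uM. Expression is read by qRT-PCR and analyzed in both directions against vehicle.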

[13] = read-out: Forkhead box O3 (FOXO3), FOXO3 (gene 2309); test: LTEA_HepaRG_FOXO3: Life Technologies and Expression Analysis (LTEA) Assay for Forkhead box O3 (FOXO3) using HepaRG (AID 2283459); conditions: mRNA level, 48 h; actives raise or lower the signal
Procedure, shortened: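 HepaRG, 48 h post-dose; 8 conc., half-log from 100 uM, 0.5% DMSO, duplicates; serum-free induction medium. Readout: FOXO3 mRNA, TaqMan qRT-PCR, housekeeping-normalized. Bidirectional curve fit vs DMSO baseline.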

[14] = read-out: ABC Transporter (ABCB1), ABCB1 (gene 5243); test: LTEA_HepaRG_ABCB1: Life Technologies and Expression Analysis (LTEA) Assay for ABC Transporter (ABCB1) using HepaRG (AID 2283460); conditions: mRNA level, 48 h; actives raise or lower the signal
Procedure, shortened: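 Expression of ABCB1 was quantified by qRT-PCR against three housekeeping genes after human HepaRG cultures received test chemicals for 48 hours. Concentrations spanned eight half-log steps topping at 100 uM in 0.5% DMSO; gain or loss of signal was fitted relative to vehicle.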

[15] = read-out: ABC Transporter (ABCB11), ABCB11 (gene 8647); test: LTEA_HepaRG_ABCB11: Life Technologies and Expression Analysis (LTEA) Assay for ABC Transporter (ABCB11) using HepaRG (AID 2283463); conditions: mRNA level, 48 h; actives raise or lower the signal
Procedure, shortened: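 ABCB11 transcript levels are read by Fluidigm TaqMan qRT-PCR after 48 h chemical treatment of human HepaRG cells. Concentrations span 100 uM downward in half-log steps with 0.5% DMSO; gain or loss is fitted against DMSO controls.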

[16] = read-out: ABC Transporter (ABCC2), ABCC2 (gene 1244); test: LTEA_HepaRG_ABCC2: Life Technologies and Expression Analysis (LTEA) Assay for ABC Transporter (ABCC2) using HepaRG (AID 2283464); conditions: mRNA level, 48 h; actives raise or lower the signal
Procedure, shortened: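 qRT-PCR (TaqMan, Fluidigm array) read-out of ABCC2 mRNA, normalized to three housekeeping genes. Differentiated HepaRG cells were treated 48 h in serum-free induction medium with 8-point half-log series from 100 uM in 0.5% DMSO; curves fitted bidirectionally relative to DMSO.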

[17] = read-out: Broad substrate specificity ATP-binding cassette transporter ABCG2 (Homo sapiens) (UniProt Q9UNQ0); test: LTEA_HepaRG_ABCG2: Life Technologies and Expression Analysis (LTEA) Assay for ABC Transporter (ABCG2) using HepaRG (AID 2283465); conditions: mRNA level, 48 h; actives raise or lower the signal
Procedure, shortened: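 Read-out is ABCG2 mRNA induction or loss quantified by qRT-PCR after 48 h chemical treatment of human HepaRG cells, normalized to three housekeeping genes. Concentrations reached 100 uM top in half-log steps; fitting was bidirectional against 0.5% DMSO.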

[18] = CEETOX_H295R_TESTO: CeeTox H295R High-throughput Steroidogenesis Assay for Testosterone (TESTO) (AID 2283457); conditions: actives raise or lower the signal;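 on AC50: cells exposed to chemicals for 48 h before medium collection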
Procedure, shortened: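 Readout: testosterone quantified by HPLC-MS/MS (C18, ESI positive) after MTBE liquid-liquid extraction of culture medium. Cells were H295R, 48 h chemical exposure per OECD 456 with modifications. Gain or loss of signal fitted relative to DMSO.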

[19] = read-out: ABC Transporter (ABCC3), ABCC3 (gene 8714); test: LTEA_HepaRG_ABCC3: Life Technologies and Expression Analysis (LTEA) Assay for ABC Transporter (ABCC3) using HepaRG (AID 2283462); conditions: mRNA level, 48 h; actives raise or lower the signal
Procedure, shortened: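 qRT-PCR read-out of ABCC3 transcript, normalized to three housekeeping genes (ACTB, GAPDH, POLR2A), after 48 h chemical exposure of human HepaRG cells. Eight half-log concentrations, highest 100 uM, in 0.5% DMSO; gain or loss fitted relative to DMSO baseline.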

[20] = read-out: growth arrest and DNA damage 45 (GADD45B), GADD45B (gene 4616); test: LTEA_HepaRG_GADD45B: Life Technologies and Expression Analysis (LTEA) Assay for growth arrest and DNA damage 45 (GADD45B) using HepaRG (AID 2283461); conditions: mRNA level, 48 h; actives raise or lower the signal
Procedure, shortened: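 qRT-PCR read-out (Fluidigm TaqMan, housekeeping-normalized) of mRNA change in human HepaRG cells after 48 h chemical exposure; 8-point curve, top 100 uM, half-log steps, 0.5% DMSO vehicle; gain or loss fitted relative to DMSO baseline.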

Measured: AC50

Chain of Broad substrate specificity ATP-binding cassette transporter ABCG2 (Homo sapiens) (Q9UNQ0 whole entry, looked up): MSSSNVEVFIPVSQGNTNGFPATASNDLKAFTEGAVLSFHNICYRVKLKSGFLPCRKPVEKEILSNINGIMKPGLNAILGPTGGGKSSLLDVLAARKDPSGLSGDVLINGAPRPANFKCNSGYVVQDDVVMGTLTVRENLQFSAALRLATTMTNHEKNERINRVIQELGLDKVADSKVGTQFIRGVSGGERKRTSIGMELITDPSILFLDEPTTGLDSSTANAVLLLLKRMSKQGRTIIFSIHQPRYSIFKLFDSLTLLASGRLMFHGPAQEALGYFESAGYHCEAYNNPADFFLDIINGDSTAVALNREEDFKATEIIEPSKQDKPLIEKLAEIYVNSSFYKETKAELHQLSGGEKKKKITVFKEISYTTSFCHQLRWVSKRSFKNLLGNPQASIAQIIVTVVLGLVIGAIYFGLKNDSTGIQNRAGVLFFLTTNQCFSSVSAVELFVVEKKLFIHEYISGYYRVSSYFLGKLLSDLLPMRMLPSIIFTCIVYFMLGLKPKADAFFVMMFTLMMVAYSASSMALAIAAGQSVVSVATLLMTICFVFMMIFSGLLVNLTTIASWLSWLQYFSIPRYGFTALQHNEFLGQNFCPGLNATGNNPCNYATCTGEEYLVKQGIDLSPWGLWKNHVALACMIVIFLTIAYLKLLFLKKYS
Chain of Fatty acid synthase (Homo sapiens) (P49327 whole entry, looked up): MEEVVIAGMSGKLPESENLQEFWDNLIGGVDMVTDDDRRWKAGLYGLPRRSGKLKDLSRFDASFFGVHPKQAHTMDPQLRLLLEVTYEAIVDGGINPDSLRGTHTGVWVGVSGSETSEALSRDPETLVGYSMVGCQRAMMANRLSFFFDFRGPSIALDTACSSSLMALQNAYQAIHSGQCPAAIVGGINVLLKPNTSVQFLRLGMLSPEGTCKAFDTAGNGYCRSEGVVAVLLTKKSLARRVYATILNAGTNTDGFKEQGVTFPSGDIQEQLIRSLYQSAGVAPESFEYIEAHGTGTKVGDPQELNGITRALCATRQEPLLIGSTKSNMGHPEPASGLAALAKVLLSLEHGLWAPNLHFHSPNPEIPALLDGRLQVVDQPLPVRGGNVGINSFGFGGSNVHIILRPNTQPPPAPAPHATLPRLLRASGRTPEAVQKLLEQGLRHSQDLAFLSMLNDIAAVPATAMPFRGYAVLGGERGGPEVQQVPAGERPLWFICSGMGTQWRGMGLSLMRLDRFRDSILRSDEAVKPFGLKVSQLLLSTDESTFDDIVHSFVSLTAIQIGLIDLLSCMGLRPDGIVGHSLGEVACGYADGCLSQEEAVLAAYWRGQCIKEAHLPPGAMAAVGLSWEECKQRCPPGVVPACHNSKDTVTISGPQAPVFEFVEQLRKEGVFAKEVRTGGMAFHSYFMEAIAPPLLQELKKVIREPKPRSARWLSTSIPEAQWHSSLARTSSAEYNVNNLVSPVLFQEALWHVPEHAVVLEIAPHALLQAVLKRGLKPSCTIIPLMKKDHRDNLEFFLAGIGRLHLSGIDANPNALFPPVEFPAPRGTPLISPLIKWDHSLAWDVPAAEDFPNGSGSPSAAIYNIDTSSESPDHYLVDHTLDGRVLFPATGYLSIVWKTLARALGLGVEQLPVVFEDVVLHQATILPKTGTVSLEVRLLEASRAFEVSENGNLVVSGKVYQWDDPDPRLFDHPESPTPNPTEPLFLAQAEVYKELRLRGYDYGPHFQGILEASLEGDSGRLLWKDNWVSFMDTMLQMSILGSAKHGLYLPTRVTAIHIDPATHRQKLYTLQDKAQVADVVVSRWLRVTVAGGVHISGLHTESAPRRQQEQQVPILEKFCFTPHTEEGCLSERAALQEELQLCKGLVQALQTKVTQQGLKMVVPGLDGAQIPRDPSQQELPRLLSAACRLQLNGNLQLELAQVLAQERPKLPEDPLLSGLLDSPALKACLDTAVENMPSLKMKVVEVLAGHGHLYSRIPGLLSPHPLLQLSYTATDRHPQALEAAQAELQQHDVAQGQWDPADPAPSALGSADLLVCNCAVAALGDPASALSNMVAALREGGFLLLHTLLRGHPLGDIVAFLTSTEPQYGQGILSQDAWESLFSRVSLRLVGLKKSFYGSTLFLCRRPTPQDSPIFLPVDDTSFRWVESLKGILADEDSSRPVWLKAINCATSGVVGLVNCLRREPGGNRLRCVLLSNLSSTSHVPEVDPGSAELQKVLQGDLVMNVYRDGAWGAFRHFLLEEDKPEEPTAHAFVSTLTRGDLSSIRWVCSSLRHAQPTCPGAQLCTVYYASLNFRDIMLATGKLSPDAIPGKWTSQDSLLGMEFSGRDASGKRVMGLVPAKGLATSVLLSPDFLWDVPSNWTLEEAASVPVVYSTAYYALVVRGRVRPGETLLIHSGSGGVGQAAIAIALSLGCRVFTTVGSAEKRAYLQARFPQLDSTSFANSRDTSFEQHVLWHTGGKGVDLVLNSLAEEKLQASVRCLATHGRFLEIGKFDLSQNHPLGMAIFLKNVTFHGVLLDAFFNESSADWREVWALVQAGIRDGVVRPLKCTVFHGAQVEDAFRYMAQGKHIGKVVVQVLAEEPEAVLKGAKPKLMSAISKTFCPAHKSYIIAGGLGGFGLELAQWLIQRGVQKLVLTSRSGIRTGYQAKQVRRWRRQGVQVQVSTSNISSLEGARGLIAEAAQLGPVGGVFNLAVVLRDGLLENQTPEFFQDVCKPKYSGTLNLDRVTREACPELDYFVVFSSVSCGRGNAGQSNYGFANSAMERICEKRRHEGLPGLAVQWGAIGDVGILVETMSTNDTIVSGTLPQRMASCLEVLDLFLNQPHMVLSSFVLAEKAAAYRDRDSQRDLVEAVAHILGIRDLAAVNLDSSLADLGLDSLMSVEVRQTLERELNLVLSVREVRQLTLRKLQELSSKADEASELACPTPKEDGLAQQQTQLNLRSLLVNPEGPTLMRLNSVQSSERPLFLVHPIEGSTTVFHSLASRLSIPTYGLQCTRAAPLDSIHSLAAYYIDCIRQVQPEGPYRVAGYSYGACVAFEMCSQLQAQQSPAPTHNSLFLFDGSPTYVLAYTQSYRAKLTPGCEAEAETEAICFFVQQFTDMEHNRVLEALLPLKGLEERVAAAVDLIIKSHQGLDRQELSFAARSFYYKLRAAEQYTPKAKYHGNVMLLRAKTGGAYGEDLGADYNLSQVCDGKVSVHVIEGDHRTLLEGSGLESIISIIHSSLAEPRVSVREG

COc1cccc(C(=O)NN(C(=O)c2cc(C)cc(C)c2)C(C)(C)C)c1C
active: [9] 50 µM | [14] 4.33 µM | [15] 19.5 µM | [16] 8.52 µM | [17] 16.7 µM
not listed: [18] | [19] | [20]
inactive: all other assays above

CCOP(=O)(NC(C)C)Oc1ccc(SC)c(C)c1 (stereo not given)
active: [1] 32.2 µM | [9] 50 µM | [18] 26.2 µM | [15] 5.28 µM
not listed: [4] | [20]
inactive: all other assays above

Nc1nc(N)nc(NC2CC2)n1
not listed: [9] | [18]
inactive: all other assays above

CCCCN(CC)c1c([N+](=O)[O-])cc(C(F)(F)F)cc1[N+](=O)[O-]
not listed: [9] | [18] | [19]
inactive: all other assays above

CNC(=O)ON=C(C)SC
active: [15] 16.7 µM
not listed: [9] | [18] | [19]
inactive: all other assays above

CCOC(=O)COc1cc(-c2nn(C)c(OC(F)F)c2Cl)c(F)cc1Cl
active: [14] 34.3 µM | [16] 50 µM
not listed: [9] | [20]
inactive: all other assays above
